Assay outcomes from PubChem BioAssay.
An excerpt weighted towards active compounds, which were near 4% of everything screened.
DENV2 CPE: inhibitors of DENV2 cytopathic effect, primary screen, cell-based, plate reader, single concentration | CPE inhibition, % at 9.99 µM | DENV2-infected cells, cytopathic effect rescue | hit rate 1.7% among 350,000 | AID 651640, 2012; in the data active means CPE inhibition above about 20%, passing the limit was not always enough; inconclusive means no clear call, values can overlap the other calls; tested in BHK-21 cells;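 further: 0% = median of neutral control wells and 100% = median of positive control wells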
ERAP1 inh: human ERAP1 aminopeptidase inhibitors, primary screen, biochemical, single point, plate reader; Endoplasmic reticulum aminopeptidase 1 (Homo sapiens), Q9NZ08; recombinant ERAP1, Leu-AMC fluorescence, 60 min; inhibition, % at 10.7 µM; hit rate 0.15% among 340,000; AID 652197, 2013;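 active means mean replicate inhibition of at least 30%, or all replicates individually reaching that 30% level; inactive means mean below 30% and not every replicate reaching it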;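 further: 0% = neutral control wells and 100% = L-leucinethiol positive control wells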
RAD52 anneal inh: RAD52 DNA annealing inhibitors, primary screen, biochemical, FRET, single point, set 2. recombinant RAD52 DNA annealing, FRET fluorescence. inhibition, % at 18.7 µM. hit rate 0.46% among 360,000. AID 651710, 2012;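 active means every replicate showing at least 50% inhibition; inconclusive means mean inhibition at least 50% but not in every replicate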
AF4-AF9 inh: inhibitors of AF4 peptide binding to AF9, primary screen, biochemical, AlphaScreen, biotin-AF4 peptide, FLAG-AF9, single point; inhibition, % at 10 µM; hit rate 0.47% among 350,000; Protein AF-9 (Homo sapiens), P42568; AID 651704, 2012;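 active means every replicate reaching a set inhibition limit, whatever the replicate mean, cut at about 25% in these data; inconclusive means mean inhibition reaches that limit but some replicates miss it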;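 further: 0% = plate neutral control median and 100% = total signal loss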
Target sequence (P42568 whole entry, looked up): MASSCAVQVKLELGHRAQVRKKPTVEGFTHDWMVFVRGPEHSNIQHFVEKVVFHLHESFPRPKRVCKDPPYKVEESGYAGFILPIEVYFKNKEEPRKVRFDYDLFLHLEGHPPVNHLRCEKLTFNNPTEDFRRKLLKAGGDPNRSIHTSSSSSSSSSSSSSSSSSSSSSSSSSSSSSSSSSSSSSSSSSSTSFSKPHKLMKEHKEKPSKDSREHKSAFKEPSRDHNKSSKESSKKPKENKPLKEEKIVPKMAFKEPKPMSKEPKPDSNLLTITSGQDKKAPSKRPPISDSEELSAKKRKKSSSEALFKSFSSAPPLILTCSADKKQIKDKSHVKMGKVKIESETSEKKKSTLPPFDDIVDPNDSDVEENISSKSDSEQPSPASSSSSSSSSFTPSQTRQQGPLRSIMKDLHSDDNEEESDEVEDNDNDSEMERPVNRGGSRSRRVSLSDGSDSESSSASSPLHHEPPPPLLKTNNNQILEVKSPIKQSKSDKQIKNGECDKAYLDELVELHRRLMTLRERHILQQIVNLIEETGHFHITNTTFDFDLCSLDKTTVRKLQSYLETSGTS
FGF22 binding: binders of human FGF22 protein, primary screen, FGF22 synaptogenesis inhibitor project, biophysical, thermal shift, single point. hit rate 1.5% among 340,000. recombinant FGF22 thermal shift, SYPRO orange fluorescence; percent of sucrose octasulfate shift, DMSO zero. activity (Tm shift, normalised), % at 9.99 µM;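 active means mean Tm shift, scaled 0 neutral to 100 positive control, at about 1.3% or above, every replicate too, limit read from the data; inconclusive means no clear call, values can overlap the other calls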
Starred values were filed as active, the others as inactive; i = inactive; ? = inconclusive; . = no result shown; ! = not confirmed by another sample.

SMILES | DENV2 CPE | ERAP1 inh | RAD52 anneal inh | AF4-AF9 inh | FGF22 binding
C[C@H](CO)N1C[C@H](C)[C@H](CN(C)Cc2ccc(C(=O)Nc3ccccc3N)cc2)Oc2ccc(NC(=O)Cc3ccccc3)cc2CC1=O | 32* | -1 | -18 | -7 | 0
CC=Cc1ccc2n(c1=O)C[C@@H]1[C@@H](CO)[C@H](C(=O)NCC3CC3)N(Cc3cccnc3)[C@H]21 (mixture of isomers) | 16 | -2 | -21 | -1 | 0
O=S(=O)(c1ccc(F)cc1)N1CCCCN2[C@H](C1)[C@H](c1ccc(-c3ccccc3F)cc1)[C@@H]2CO | -1 | 0 | 13 | -4 | 0
C[C@@H]1CC[C@@]23COC(=O)C2=CCC[C@@H]3[C@@]1(C)CC/C(=C/CO)CO | 18 | -3 | -7 | -1 | 0
C[C@H](CO)N1C[C@H](C)[C@@H](CN(C)C(=O)Nc2ccc3c(c2)OCO3)Oc2ccc(NC(=O)Nc3ccc(C(F)(F)F)cc3)cc2CC1=O | -7 | 1 | -16 | 15 | 0
O=C(CNc1ccc2ccccc2c1)N/N=C/c1ccc([N+](=O)[O-])o1 | . | 1 | -16 | 3 | 43*
O=C1NC[C@H](c2ccccc2)OC(=O)[C@@H](Cc2ccc(F)cc2)CC/C=C/C[C@@H]1CC(=O)N(CCO)Cc1ccccc1 | 47* | -1 | -1 | 1 | -7
CN1C(=O)c2cc(NC(=O)c3ccc4c(c3)OCO4)ccc2OC[C@H]2O[C@@H](CC(=O)O)CC[C@H]21 | 69* | 0 | 4 | -1 | 0
C[C@@H]1CN([C@H](C)CO)C(=O)c2cc(N(C)C)ccc2O[C@H]1CN(C)Cc1ccc(Oc2ccccc2)cc1 | 5 | 1 | -8 | 40* | 0
CC(C)CC#Cc1ccc2c(c1)O[C@@H](CN(C)C(=O)Nc1ccccc1F)[C@H](C)CN([C@@H](C)CO)S2(=O)=O | -16 | 1 | 18 | 4 | -1
CN1C(=O)c2cc(NC(=O)c3cccs3)ccc2OC[C@H]2O[C@H](CC(=O)O)CC[C@H]21 | . | . | 0 | -2 | 0
Cc1cc(C)n2c(Nc3ccc4c(c3)OCCO4)c(-c3ccccn3)nc2n1 | 3 | 54* | -2 | 18 | 0
O=C1CCN(CCCN2CCC(=O)NC2=S)C(=S)N1 | 0 | 4 | 7 | 4 | 44*
Nc1nc(SCC(=O)NCCO)nc2sc3c(c12)CCCC3 | -5 | -4 | -11 | -1 | 43*
N#CC1=C(SCC(=O)NC23CC4CC(CC(C4)C2)C3)NC(=O)C(C#N)C12CCCCC2 (stereo not given) | -1 | -4 | -2 | -5 | 1.9*
Cc1cc(C)cc(C(=O)N[C@@H](C)C(=O)N2CCC3(CC2)NCCc2[nH]cnc23)c1 | 8 | -4 | -4 | -3 | 43*
Cc1cc(=O)n(C)c2ccccc12 | -2 | -1 | -10 | -2 | 43*
O=C(Nc1ccc(S(=O)(=O)N2CCCCC2c2cccnc2)cc1)c1c(F)cccc1F (stereo not given) | -8 | -2 | -13 | 0 | 44*
CCc1ccc2nc(N(CCCN(C)C)C(=O)c3ccc(S(=O)(=O)N4CCc5ccccc5C4)cc3)sc2c1 | 0 | 0 | 31 | 1 | 0
O=C(Nc1ccccc1)Nc1ccc(F)cc1F | -5 | -5 | 1 | -1 | 43*
O=C(O)CCCCCCCCc1cn(CCc2c[nH]c3ccccc23)nn1 | 21* | -11 | -16 | 3 | 0
Cc1ccc(S(=O)(=O)N(C)C[C@@H]2OCCCC[C@H](C)Oc3ccc(NS(=O)(=O)c4c(C)noc4C)cc3C(=O)N([C@H](C)CO)C[C@@H]2C)cc1 | 89* | -2 | -40 | 4 | 0
Cc1cccc(C(=O)Nc2cccc(NC(=O)c3ccccc3)c2)c1 | -12 | -1 | -12 | 1 | 0
C[C@H](O)C#Cc1ccc([C@H]2[C@@H](CO)N3CCCCN(C(=O)c4ccc(F)cc4)C[C@@H]23)cc1 | 33* | 1 | 1 | -6 | 0
COc1ccccc1-c1cn(CC[C@H]2CC[C@H](NC(=O)c3ccccc3F)[C@H](CO)O2)nn1 | 0 | -2 | 9 | -3 | 0
SMILES | DENV2 CPE | ERAP1 inh | RAD52 anneal inh | AF4-AF9 inh | FGF22 binding
O=C(C[C@@H]1CC[C@H]2[C@@H](COC[C@@H](O)CN2C(=O)c2ccncc2)O1)NC1Cc2ccccc2C1 | -1 | 3 | 8 | -1 | -1
COc1ccc(NC(=O)N(C)C[C@H]2Oc3ccc(NC(=O)NC4CCCCC4)cc3C(=O)N([C@@H](C)CO)C[C@@H]2C)cc1 | 46* | 4 | 5 | 0 | 0
Cc1ccc(NC(=O)Cn2nnc(C(=O)NCc3cccs3)c2N)cc1Cl | -10 | 0 | -7 | -4 | 0
CCOC(=O)C1CCN(c2nc(N)c3c(N)nc(SCC(=O)O)cc3c2C#N)CC1 | 7 | 31* | -87 | 1 | -1
CNC(=O)C[C@H]1CC[C@@H]2[C@@H](COc3ccc(NC(=O)c4cscn4)cc3C(=O)N2C)O1 | 7 | . | . | . | 0
CO[C@@H]1CN(C)C(=O)c2ccc(NC(=O)C3CCC3)cc2OC[C@@H](C)N(Cc2nccs2)C[C@H]1C | -2 | 1 | 3 | -1 | 0
C#CCOCCOCCOCCNc1nc(N2CCN(C(=O)CCCCCCCCCCNC(=O)Cn3cc(CCCCCN)nn3)CC2)nc(N2CCN(C(=O)CCCCCCCCCCNC(=O)[C@@H](CCSC)n3cc(CCO)nn3)CC2)n1 | . | -5 | 52* | . | .
C[C@@H]1CN([C@H](C)CO)C(=O)c2cccc(NC(=O)c3nc4ccccc4s3)c2O[C@H]1CN(C)C(=O)Nc1ccccc1 | 6 | -5 | 4 | 1 | 0
CC(C)=CC(=O)Nc1ccc(OCc2ccccc2)cc1 | . | -3 | -11 | 0 | 74*
CO[C@H]1CN(C)C(=O)c2ccc(NS(=O)(=O)c3cccc(F)c3)cc2OC[C@H](C)N(C(=O)Cc2cccnc2)C[C@H]1C | 23* | -1 | -16 | -2 | 0
COc1ccc2c3c(n(C)c2c1)[C@@H](CO)N(C(=O)C1CC1)CC31CN(Cc2cccc(F)c2)C1 | 0 | . | 17 | . | 0
CC1CN(C(=S)SCCN2C(=O)CCC2=O)CC(C)O1 (stereo not given) | 14 | 1 | -11 | -2 | 44*
Cc1ccc(S(=O)(=O)N(C)C[C@H]2Oc3ccc(NC(=O)CCCN(C)C)cc3CC(=O)N([C@@H](C)CO)C[C@@H]2C)cc1 | -6 | 0 | 10 | 0 | 0
COc1ccc(S(=O)(=O)N2CCCCN3[C@@H](CO)[C@@H](c4ccc(C5=CCCCC5)cc4)[C@@H]3C2)cc1 | 6 | 4 | 50* | 3 | -1
C[C@H](CO)N1C[C@H](C)[C@@H](CN(C)C(=O)Nc2ccc(C(F)(F)F)cc2)Oc2c(NC(=O)C3CCCCC3)cccc2C1=O | 22*! | 5 | 10 | -1 | 0
